Laboratory results reported in PubChem BioAssay (NCATS).
Inconclusive results are not listed. Entries that show only a call come without a potency. Active and inactive are the calls of the source. Unless noted, calls follow the shape of the dose curve; as a rule, active = well fitted curve in the direction sought with a large enough effect; inconclusive = small, poorly fitted or top-dose-only effect, or another doubt; inactive = no such curve, though single readings can be large; an effect the other way counts as inactive or inconclusive. Where a SMILES comes first, the peptide text is derived from it.

Target: Cytochrome P450 2C9 (Homo sapiens) (UniProt P11712)
Sequence (P11712 whole entry, looked up): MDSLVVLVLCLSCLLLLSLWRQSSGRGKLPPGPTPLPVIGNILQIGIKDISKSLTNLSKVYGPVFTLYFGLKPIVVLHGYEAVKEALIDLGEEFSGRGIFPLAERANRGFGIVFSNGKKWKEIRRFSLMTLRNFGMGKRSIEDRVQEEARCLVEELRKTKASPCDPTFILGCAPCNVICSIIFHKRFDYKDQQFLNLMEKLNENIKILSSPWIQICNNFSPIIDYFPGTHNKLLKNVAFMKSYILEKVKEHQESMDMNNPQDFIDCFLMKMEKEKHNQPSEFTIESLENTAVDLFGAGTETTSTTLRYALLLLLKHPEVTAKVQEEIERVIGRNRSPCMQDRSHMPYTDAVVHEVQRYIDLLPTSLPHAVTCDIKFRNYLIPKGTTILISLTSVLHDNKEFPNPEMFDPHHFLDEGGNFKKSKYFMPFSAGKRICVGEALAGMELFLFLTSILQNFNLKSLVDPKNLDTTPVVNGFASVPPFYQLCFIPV
Assay: Cytochrome P450 family 2 subfamily C member 9 (CYP2C9) small molecule antagonists: luciferase biochemical (cell-free) qHTS assay (AID 1645842; active = well fitted curve in the direction sought with a large enough effect in the repeat runs; an effect the other way counts as inactive or inconclusive; also: nearly all actives have a fitted effect of over 55% in size)
Settings: P450-Glo CYP2C9 enzyme assay, luciferin luminescence; series mostly up to 57.4 µM
In short: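 P450-Glo CYP2C9 system: proluciferin substrate with enzyme in mix containing 0.4% BSA, 10 min at room temperature, then NADPH regeneration solution added and incubated 1 h at 37C. Detection reagent stopped reaction; luminescence read after 20 min as RLU.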
Potency is read from the fitted curve at half-maximal effect.

SMILES	Potency
O=C1[C@@H]2[C@H]3CC[C@H](C3)[C@@H]2C(=O)N1CCCCN1CCN(c2ncccn2)CC1	inactive
CC(C(O)c1ccccc1)N(C)CCOC(c1ccccc1)c1ccccc1 (stereo unspecified)	13.8 µM (active)
NC(=O)COCCN1CCN(C(c2ccccc2)c2ccc(Cl)cc2)CC1 (stereo unspecified)	inactive
C[C@H]1C[C@H]2[C@@H]3CCC4=CC(=O)C=C[C@]4(C)[C@H]3C(=O)C[C@]2(C)[C@@]1(O)C(=O)CO	15.1 µM (active)
O=C(O)CCCC[C@@H]1SC[C@@H]2NC(=O)N[C@@H]21	inactive
C#CC(C)(CC)OC(=O)c1ccccc1C(=O)O (stereo unspecified)	inactive
COC(=O)/C=C\C(=O)OC	inactive
Nc1ccc2c(c1)CN1C(=O)c3ccccc3C1=N2	4.25 µM (active)
CN1C(=O)CC(C)(c2ccccc2)C1=O (stereo unspecified)	inactive
O=C(CCCCC(=O)Nc1c(I)cc(I)c(C(=O)O)c1I)Nc1c(I)cc(I)c(C(=O)O)c1I	inactive
CC(=O)N[C@@H](CO)C(=O)N[C@@H](CC(=O)O)C(=O)N[C@@H](CCCCN)C(=O)N1CCC[C@H]1C(=O)O (Ac-SDKP-OH)	inactive
O=[N+]([O-])c1nccn1CO[C@@H](CO)[C@H](O)CO	inactive
CCCCCN(CCCOC)C(=O)C(CCC(=O)O)NC(=O)c1ccc(Cl)c(Cl)c1 (stereo unspecified)	19.5 µM (active)
COC(=O)c1cc(Cl)c(NC(C)=O)cc1OC	inactive
CCCCCOc1ccccc1/C(=C\SC)n1ccnc1	3.89 µM (active)
O=C(O)c1ccc(OCCN2CCCCC2)cc1	inactive
CN1C(=O)c2ccccc2C1=O	inactive
CC(C)OP(=O)(CP(=O)(OC(C)C)OC(C)C)OC(C)C	inactive
Cc1ccc2c(Cl)cc(Cl)c(O)c2n1	inactive
O=C1CC2(CCCC2)CC(=O)N1CCNCC1COc2ccccc2O1 (stereo unspecified)	inactive
Cn1c(=O)c2c(ncn2CC(=O)O)n(C)c1=O	inactive
Cc1ccc(/C=N/n2c(-c3ccccc3)csc2=S)cc1	4.36 µM (active)

Test system: not listed separately
Assay: Primary qHTS for inhibitors of nuclear receptor binding SET domain protein 2 (NSD2) in an isogenic RCH-ACV NSD2 p.E1099K mutant (9B) (AID 1645876); also: nearly all actives have a fitted effect of over 70% in size
Settings: RCH-ACV (leukaemia line) NSD2 E1099K (9B) viability, CellTiter-Glo, 72 h; series mostly up to 44.9 µM

SMILES	Potency
COc1cc(C(=O)NC2CCCNC2)cc(OC)c1OC (stereo unspecified)	inactive
CC(=O)N(c1onc(C)c1C)S(=O)(=O)c1ccc(N)cc1	inactive
C[C@@H]1C[C@H]2[C@@H]3CCC4=CC(=O)C=C[C@]4(C)[C@@]3(F)[C@@H](O)C[C@]2(C)[C@@]1(O)C(=O)COC(=O)c1ccncc1	inactive
CN(C)CCN1CCN(c2cccc(Cl)c2)C1=O	inactive
CCCCCCCCCCCCCCCCCCN(C)C	inactive
O=C(CCCl)NCc1ccccc1	inactive
Nc1ncnc2c1ncn2Cc1c(F)cccc1Cl	inactive
O=C(O)C(=O)Nc1cccc(-c2nn[nH]n2)c1	inactive
CC1CC(=O)NN=C1c1ccc(NCC(C)(C)NCC(O)COc2cc(Cl)ccc2C#N)cc1 (stereo unspecified)	inactive
O=C(Nc1ccc(Cl)cc1)Nc1ccc(Cl)c(C(F)(F)F)c1	4.22 µM (active)
COC(=O)CCCCC(CCSS/C(CCO)=C(\C)N(C=O)Cc1cnc(C)nc1N)SC(C)=O (stereo unspecified)	inactive
CCN1CCN(C(=O)N[C@@H](C(=O)N[C@@H]2C(=O)N3[C@@H]2SC(C)(C)[C@H]3C(=O)O)c2ccccc2)C(=O)C1=O	inactive
N#Cc1cc(NC(=O)C(=O)O)c(Cl)c(NC(=O)C(=O)O)c1	inactive
CNC(=O)c1c(I)c(NC(C)=O)c(I)c(C(=O)O)c1I	inactive
O=C(CO)[C@@H](O)[C@H](O)[C@@H](O)CO	inactive
CN(CC1(C)CCCO1)S(=O)(=O)c1ccc(Cl)c(S(N)(=O)=O)c1 (stereo unspecified)	inactive
CC(=O)Nc1c(I)c(NC(C)=O)c(I)c(C(=O)O)c1I	inactive
O=C1[C@@H]2[C@H]3CC[C@H](C3)[C@@H]2C(=O)N1CCCCN1CCN(c2ncccn2)CC1	inactive
CC(C(O)c1ccccc1)N(C)CCOC(c1ccccc1)c1ccccc1 (stereo unspecified)	16.3 µM (active)
NC(=O)COCCN1CCN(C(c2ccccc2)c2ccc(Cl)cc2)CC1 (stereo unspecified)	inactive

SMILES	Potency
C[C@H]1C[C@H]2[C@@H]3CCC4=CC(=O)C=C[C@]4(C)[C@H]3C(=O)C[C@]2(C)[C@@]1(O)C(=O)CO	inactive
O=C(O)CCCC[C@@H]1SC[C@@H]2NC(=O)N[C@@H]21	inactive
C#CC(C)(CC)OC(=O)c1ccccc1C(=O)O (stereo unspecified)	inactive
COC(=O)/C=C\C(=O)OC	inactive
Nc1ccc2c(c1)CN1C(=O)c3ccccc3C1=N2	7.31 µM (active)
CN1C(=O)CC(C)(c2ccccc2)C1=O (stereo unspecified)	inactive
O=C(CCCCC(=O)Nc1c(I)cc(I)c(C(=O)O)c1I)Nc1c(I)cc(I)c(C(=O)O)c1I	inactive
CC(=O)N[C@@H](CO)C(=O)N[C@@H](CC(=O)O)C(=O)N[C@@H](CCCCN)C(=O)N1CCC[C@H]1C(=O)O (Ac-SDKP-OH)	inactive
O=[N+]([O-])c1nccn1CO[C@@H](CO)[C@H](O)CO	inactive
CCCCCN(CCCOC)C(=O)C(CCC(=O)O)NC(=O)c1ccc(Cl)c(Cl)c1 (stereo unspecified)	inactive
COC(=O)c1cc(Cl)c(NC(C)=O)cc1OC	inactive
CCCCCOc1ccccc1/C(=C\SC)n1ccnc1	13.3 µM (active)
O=C(O)c1ccc(OCCN2CCCCC2)cc1	inactive
CN1C(=O)c2ccccc2C1=O	inactive
CC(C)OP(=O)(CP(=O)(OC(C)C)OC(C)C)OC(C)C	inactive
Cc1ccc2c(Cl)cc(Cl)c(O)c2n1	inactive
O=C1CC2(CCCC2)CC(=O)N1CCNCC1COc2ccccc2O1 (stereo unspecified)	inactive
Cn1c(=O)c2c(ncn2CC(=O)O)n(C)c1=O	inactive
Cc1ccc(/C=N/n2c(-c3ccccc3)csc2=S)cc1	inactive
